Source: PubChem (several laboratories)
This is a sample that favours compounds with a hit; in the whole collection about 3.6% have one here.
FBA Mtb inh – inhibits M. tuberculosis FBA enzyme; P9WQA3; purified M. tuberculosis FBA, fluorescence read-out; hit rate 2.3% among 360,000; AID 588726; inhibition, % at 1 µM; in the data active = inhibition above about 27%;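 note: 0% = vehicle and 100% = reference inhibitor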
Target sequence (P9WQA3 whole entry, looked up): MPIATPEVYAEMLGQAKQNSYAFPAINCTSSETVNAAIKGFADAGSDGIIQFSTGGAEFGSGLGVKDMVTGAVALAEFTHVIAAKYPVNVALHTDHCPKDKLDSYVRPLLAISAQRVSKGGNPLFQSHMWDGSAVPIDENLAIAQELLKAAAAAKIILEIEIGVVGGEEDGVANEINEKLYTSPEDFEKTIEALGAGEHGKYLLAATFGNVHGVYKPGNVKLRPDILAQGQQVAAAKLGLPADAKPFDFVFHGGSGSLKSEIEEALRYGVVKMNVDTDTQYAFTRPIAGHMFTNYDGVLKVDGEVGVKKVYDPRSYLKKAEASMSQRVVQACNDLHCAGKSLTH
Mtb betalactam – beta-lactam sensitization of Mtb H37Rv | inhibition, % at 25 µM | hit rate 0.27% among 330,000 | AID 434955 | M. tuberculosis H37Rv growth with meropenem, percent inhibition; call rule not given here;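 note: growth measured after seven days incubation then overnight dye step; 0% = bacteria only wells and 100% = bacteria with antibiotic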
GDH-TPI counter – GDH-TPI coupled enzyme inhibition counter-screen | GDH-TPI coupled enzyme counterscreen, NADH absorbance | inhibition, % at 4.8 µM | hit rate 1.2% among 360,000 | AID 588335; in the data active = inhibition above about 30%;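 note: 0% = DMSO wells and 100% = wells lacking the enzyme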
DUSP3 inh – DUSP3 (human) phosphatase inhibition; P51452; recombinant VHR phosphatase, pNPP absorbance; inhibition, % at 13.3 µM; hit rate 0.52% among 290,000; AID 1654; in the data active = inhibition above about 50%
Target sequence (P51452 whole entry, looked up): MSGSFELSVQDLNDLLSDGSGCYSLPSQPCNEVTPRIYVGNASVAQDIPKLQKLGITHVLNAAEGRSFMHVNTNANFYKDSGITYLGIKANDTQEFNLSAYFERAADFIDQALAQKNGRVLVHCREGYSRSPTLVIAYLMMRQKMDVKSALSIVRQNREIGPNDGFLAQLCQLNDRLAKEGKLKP
Mtb hypoxia inh – reduces hypoxia-regulated biosensor signal in M. tuberculosis; hit rate 0.1% among 300,000; M. tuberculosis hypoxia-regulated fluorescent reporter, fluorescence; fluorescence inhibition, % (concentration not given with the values); AID 1159583; in the data active = fluorescence inhibition mostly above about 23%, no sharp cut-off; inactive = mostly below about 17%
The depositor's hits bear a star; ? = inconclusive; / = no result given; + = active, no number.

SMILES | FBA Mtb inh | Mtb betalactam | GDH-TPI counter | DUSP3 inh | Mtb hypoxia inh
O=C1CCCc2nc(N3CCCCC3)sc21 | 1 | 2 | 32* | 2 | /
COc1ccc(/C=C/C(=O)Nc2ccc(S(=O)(=O)Nc3onc(C)c3C)cc2)cc1OC | 0 | -2 | 37* | -2 | 13
CCOC(=O)/C=c1/s/c(=C/c2ccc3cc(OC)ccc3c2)c(=O)n1CC(=O)NCC1CCCO1 (configuration not stated) | 5 | / | 1 | / | 3
CCOC(=O)N1CCC(N2C(=O)c3ccccc3C2Nc2ccc3c(C)cc(=O)oc3c2)CC1 (configuration not stated) | + | -9 | 20 | -27 | 0
CCOC(=O)N1CCC(NC(=O)c2cc(COc3ccccc3SC)on2)CC1 | -1 | 4 | -14 | 53* | -1
CN1CCN(Cc2c(O)ccc3c(=O)c(Oc4ccccc4Cl)c(C(F)(F)F)oc23)CC1 | -2 | -1 | 13 | 19 | /
CC(Oc1ccc(-c2ccccc2)cc1)C(=O)NN=Cc1cccnc1 (configuration not stated) | / | / | / | / | -6
COc1ccccc1C1c2[nH]c3ccccc3c2CCN1Cc1ccc(NC(C)=O)s1 (configuration not stated) | 8 | -7 | 32* | -11 | 7
COc1cc(C2Oc3cc(C4Oc5cc(O)cc(O)c5C(=O)C4O)ccc3OC2CO)ccc1O (configuration not stated) | -2 | 5 | 36* | -30 | 1
COc1ccc(S(=O)(=O)NN=Cc2ccc([N+](=O)[O-])o2)c(OC)c1 | / | / | / | / | -2
CCOC(=O)C1C2COc3ccc(OC)cc3C2N2C(=O)c3cc(C)ccc3NC(=O)[C@@]12C (some centres not stated) | / | / | / | / | 1
CC(=NNC(=O)c1ccccc1)c1ccc2c(c1)OCO2 | / | / | / | / | 2
Cc1ccc(S(=O)(=O)Nc2cccc(C(=O)N3CCOCC3)c2)c(C)c1NS(C)(=O)=O | -1 | -11 | 3 | 59* | 9
Nc1cc(C(F)(F)F)ccc1C(=O)O | 76* | -5 | 9 | 1 | /
CC1=CC=CN2C1=NC(=O)CC2(C)C(=O)N(CC(=O)NC1CCCC1)c1cc(C)cc(C)c1 (configuration not stated) | 174* | -1 | 7 | 13 | 1
CC1CCCC(C)N1C(=O)c1ccc(CS(=O)(=O)c2ccccc2)cc1 (configuration not stated) | 2 | -12 | 8 | 53* | 0
Cc1oc(N=Cc2ccccc2)c(C#N)c1C | / | / | / | / | 4
CC(C)CC(COc1ccccc1)N1CCN(CCc2ccccc2)CCC1=O (configuration not stated) | / | / | / | / | -5
O=C1OC(CN(Cc2ccccc2)Cc2ccccc2)CN1N=Cc1ccc([N+](=O)[O-])o1 (configuration not stated) | 1 | / | 18 | / | -1
CCCS(=O)(=O)N1CCN(Cc2ccc3c(c2)c2ccccc2n3CC)CC1 | 2 | 4 | 2 | 2 | 41*
COc1cc(C(C#N)N2CCOCC2)ccc1O (configuration not stated) | 4 | -11 | 37* | -8 | -2
COc1ccc(C(=O)NCC(=O)NN=Cc2ccc([N+](=O)[O-])s2)cc1OC | / | / | / | / | -2
COc1cccc(NC(=O)CNC(=O)N2CC(=O)Nc3ccccc32)c1 | 5 | -2 | 8 | 57* | -2
CCN1C(=O)/C(=C2/Sc3ccccc3N2CC)SC1=Nc1ncn[nH]1 | / | / | / | / | 7
CCc1nnc(NC(=O)Nc2ccc(OC)cc2)s1 | 1 | 0 | -8 | 17 | /
SMILES | FBA Mtb inh | Mtb betalactam | GDH-TPI counter | DUSP3 inh | Mtb hypoxia inh
C[C@@H]1CCCCCCCCCCC1=O | 2 | -3 | -1 | 10 | -2
CCN(CC)c1ccc2cc(/C(N)=N/NC(=O)c3cccs3)c(=O)oc2c1 | / | 14 | / | -4 | /
Nc1ccc(-c2nc3ccccc3o2)cc1 | 150* | 46 | 14 | 31 | -10
C/C(=N\Nc1nc(C)cc(C)n1)c1ccc(C)o1 | 0 | 5 | 32* | 1 | /
COc1ccc(/C=N/NC(=O)c2nc(-c3ccccc3)n(-c3ccccc3)n2)cc1OC | 2 | 4 | 37* | -13 | /
O=C(NN=Cc1cccs1)C(O)c1ccccc1 (configuration not stated) | / | / | / | / | 1
Cc1ccc(NC(=O)CC2(CC(=O)O)CCCC2)cc1 | -1 | 4 | -6 | 57* | 13
CC(C)(C)OC(=O)N1CCN(C(=O)c2[nH]cnc2C(=O)NC(Cc2ccccc2)C(=O)OCc2ccccc2)CC1 (configuration not stated) | / | / | / | / | 4
O=C(N/N=C/C=C/c1ccccc1)c1cnccn1 | -5 | 3 | 48* | 12 | /
COC(=O)NN=Cc1cc(OC)c(O)c([N+](=O)[O-])c1 | / | / | / | / | 20
CCCCNC(=O)c1cc2c(=O)n3cccc(C)c3nc2n(CCN2CCOCC2)c1=N | 137* | -6 | 14 | -2 | /
CCOc1ccc(-c2cc(C(=O)NN=Cc3cccnc3)c3ccccc3n2)cc1 | / | / | / | / | 6
CCOC(=O)c1sc(=S)n(-c2ccccc2)c1N | -3 | -3 | 34* | 18 | 6
Cc1cc(C)n(CC(O)COc2ccccc2[N+](=O)[O-])n1 (configuration not stated) | 0 | -3 | 3 | 56* | 1
N#C/C(=C\c1cc2c(cc1Br)OCO2)c1ccc(C(=O)O)cc1 | 0 | 0 | 31* | 4 | 20
COc1cc(C(C)=NN2CCN(c3ccccc3OC)CC2)ccc1O | / | / | / | / | 19
COc1ccc(/C=N/NC(=S)Nc2cc(S(=O)(=O)N3CCOCC3)ccc2N2CCOCC2)cc1O | 0 | 4 | 42* | -4 | /
Cc1cc2cc3c(C)cc(=O)oc3c(C)c2o1 | 6 | 6 | -1 | 10 | 13
COc1ccc(-n2c(SCC(N)=O)nc3sc4c(c3c2=O)CCN(C)C4)cc1 | 35* | -2 | 35* | 19 | -2
CC(=O)c1ccc(NC(=O)c2cnn3ccccc23)cc1 | 2 | -8 | 36* | 17 | 6
CCc1cc(CC)c(C=NNC(N)=O)c(CC)c1C=NNC(N)=O | / | / | / | / | 3
O=C(NCCN1C(=O)S/C(=C\c2ccc(F)cc2)C1=O)c1cccc(S(=O)(=O)N2CCOCC2)c1 | -3 | 4 | 36* | -1 | 10
Cc1cccc(N2C(=O)NC(=O)/C(=C\c3ccc(N4CCOCC4)cc3)C2=O)c1 | -4 | -5 | 31* | -18 | 7
O=C(Cn1cncn1)NN=Cc1cccnc1 | / | / | / | / | -13
CC1CCN(C(=O)C2CCN(c3ncnc4c3nc3n4CCCCC3)CC2)CC1 | -1 | 100 | 3 | 11 | 28*
COc1ccc2cc(S(=O)(=O)c3ccccc3)c(=O)oc2c1 | + | -7 | 36* | 6 | 4
Nc1c(C(=O)NCC2CCCO2)c2nc3ccccc3nc2n1N=Cc1ccncc1 (configuration not stated) | / | / | / | / | 11
Cn1c(=O)c2cc(NC(=O)NCCc3cccs3)ccc2n1-c1ccc(C(C)(C)C)cc1 | 26 | / | -5 | / | /
O=C(Cn1c(=O)cnc2ccccc21)Nc1cccc(S(=O)(=O)N2CCOCC2)c1 | 4 | -3 | 10 | / | 28*
